From PubChem BioAssay
WT yeast gro inh – growth inhibition of WT yeast, mitochondrial fusion screen | mitochondrial fusion phenotypic screen, WT strain | inhibition, % at 10 µM | 190,000 compounds, 2.1% hits | AID 1362; in the data active = inhibition above about 58%; tested in S. cerevisiae
ROMK mod – human ROMK K+ channel modulation, primary screen | Tet-inducible ROMK, thallium flux fluorescence; actives lie on both sides | B-score at 10 µM | 130,000 compounds, 2% hits | AID 1918;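 active = signal ratio slope over the read window, or its plate-corrected B-score, at least 3 SD from the plate mean, either direction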;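 also: B-score of the F/F0 ratio slope over 7 to 12 s after thallium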
Lmaj promast – reduces viability of Leishmania major promastigotes. resazurin fluorescence viability. inhibition, % at 10 µM. 200,000 compounds, 9% hits. AID 1063; in the data active = inhibition above about 50%;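 also: promastigotes grown with compound for 44 hours at 28 °C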
Insulin prom inh – TRM-6 insulin promoter activity inhibition | TRM-6 cells (human fetal islet line), insulin promoter-eGFP reporter, imaging; reporter expression induced with tamoxifen | inhibition, % at 2 µM | 130,000 compounds, 0.9% hits | AID 1273;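 active = inhibition above the mean plus 3 SD, with well images judged a real hit on visual review, cut at about 60% in these data, passing the limit was not always enough; inconclusive = inhibition over the cutoff but images rejected on review; inactive = inhibition not above the cutoff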
Ins promoter up – MIN6 insulin promoter up-regulation | MIN6 insulin promoter-GFP reporter, high-content imaging; stronger effect = higher value | z-score at 5 µM | 190,000 compounds, 0.3% hits | AID 1625;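 active = z-score above 3 at 5 µM with at least 500 cells counted in the well; inconclusive = wells under 500 cells, flagged as cytotoxic or low count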
KCC2 mod – KCC2 (human) Cl- transport modulation; Q9H2X9; KCC2 cells, thallium flux FluoZin-2 fluorescence; B-score of Tl+ flux slope (higher = more flux/activation; lower = inhibition) at 10 µM; 190,000 compounds, 2.2% hits; AID 1456;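 active = thallium flux slope and its plate-corrected score both differing from the plate sample mean at a set confidence after two filtering rounds, in either direction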;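 also: slope of fluorescence scaled to starting intensity during 10 to 20 s after thallium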
Target sequence (Q9H2X9 whole entry, looked up): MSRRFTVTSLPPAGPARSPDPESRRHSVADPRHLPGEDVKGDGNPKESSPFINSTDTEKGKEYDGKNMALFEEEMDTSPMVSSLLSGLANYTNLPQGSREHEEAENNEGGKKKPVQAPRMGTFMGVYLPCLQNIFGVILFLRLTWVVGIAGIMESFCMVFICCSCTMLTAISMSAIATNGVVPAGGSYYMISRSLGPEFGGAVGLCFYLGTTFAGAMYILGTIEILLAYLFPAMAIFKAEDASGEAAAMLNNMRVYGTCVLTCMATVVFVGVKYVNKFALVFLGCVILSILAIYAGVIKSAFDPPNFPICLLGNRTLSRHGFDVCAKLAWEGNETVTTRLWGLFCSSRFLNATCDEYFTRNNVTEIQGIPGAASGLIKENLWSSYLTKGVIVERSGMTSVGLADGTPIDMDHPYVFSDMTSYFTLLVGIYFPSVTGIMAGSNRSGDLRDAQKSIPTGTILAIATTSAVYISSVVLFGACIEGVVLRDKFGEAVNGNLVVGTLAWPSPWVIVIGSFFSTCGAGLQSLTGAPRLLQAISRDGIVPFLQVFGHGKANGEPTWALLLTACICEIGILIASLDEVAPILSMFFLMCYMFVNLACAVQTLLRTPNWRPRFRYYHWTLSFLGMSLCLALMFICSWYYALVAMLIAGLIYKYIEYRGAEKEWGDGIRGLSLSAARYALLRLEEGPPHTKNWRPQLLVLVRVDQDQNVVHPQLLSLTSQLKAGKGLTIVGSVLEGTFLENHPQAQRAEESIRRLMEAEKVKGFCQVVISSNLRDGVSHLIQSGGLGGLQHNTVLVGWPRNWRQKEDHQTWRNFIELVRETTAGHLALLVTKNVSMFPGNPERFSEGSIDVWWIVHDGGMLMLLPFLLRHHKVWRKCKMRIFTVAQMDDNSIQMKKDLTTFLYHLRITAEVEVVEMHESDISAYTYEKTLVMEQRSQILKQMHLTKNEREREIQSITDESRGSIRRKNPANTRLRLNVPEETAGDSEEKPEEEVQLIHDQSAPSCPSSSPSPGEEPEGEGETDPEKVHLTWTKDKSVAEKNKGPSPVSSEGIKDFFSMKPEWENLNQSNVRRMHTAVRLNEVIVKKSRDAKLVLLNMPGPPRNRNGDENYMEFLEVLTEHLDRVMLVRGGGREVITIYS
ROMK retest – confirmation of human ROMK potassium channel modulators | ROMK thallium flux, fluorescence ratio; stronger effect = lower value | normalized thallium flux (F/F0 slope) at 10 µM | 3,000 compounds, 54% hits | AID 1917 | shares compounds with ROMK mod;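 active = Flux at 10 µM at least 3 SD below or above vehicle control mean in one or both replicates; inconclusive = no clear call, values can overlap the other calls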
Active calls of the source: *; ? = inconclusive; . = no result given. An excerpt weighted towards active compounds, which were near 12% of everything screened.

SMILES	WT yeast gro inh	ROMK mod	Lmaj promast	Insulin prom inh	Ins promoter up	KCC2 mod	ROMK retest
COC(=O)Cn1c(C)nc([N+](=O)[O-])c1Br	-12	0.17	2	33	1.4	0.37	.
COc1ccc(-c2cc(C(F)F)n3ncc(C(=O)N4CCSCC4)c3n2)cc1	6	.	48	4	.	.	.
COc1ccc(-n2c(C)c([N+](=O)[O-])c3ccc(O)c(CN(C)C)c32)cc1	6	.	17	53	2.1	-0.8	0.033*
COc1cc(/C=N/NC(=O)C(Cc2c[nH]c3ccccc23)NC(=O)OCc2ccccc2)cc([N+](=O)[O-])c1O (stereo not given)	6	.	21	-23	0.92	-2.3	.
O=C(COC(=O)c1c(Cl)cccc1Cl)Nc1ccccc1Br	29	.	6	-62	-0.95	-1.6	.
CCOC(=O)c1c(N)sc2c(OC)c(Br)ccc12	9	-0.53	-2	29	0.93	.	.
CCCCc1nc2ccccc2c(NC(=O)CNC(C)(C)C)c1CCC	19	-2.8*	6	.	-0.93	-0.47	0.055*
COc1cc(C(=O)Nc2nc(C)c(Cc3ccc4c(c3)OCO4)s2)cc(OC)c1OC	51	2.6*	18	-67	-0.65	-1.3	0.11*
CN(C)c1nc(C=C(C#N)C#N)c(Cl)n1-c1ccc(F)cc1	-3	-3.9*	24	.	0.35	-0.091	0.059*
O=C(Nc1ccc(C(=O)O)cc1)/C(=C/c1cccc(Br)c1)NC(=O)c1ccco1	-8	-0.12	-9	18	-0.67	0.054	.
CC(C)(C)n1nnnc1C(c1ccc(Cl)cc1)N1CCCc2ccccc21 (stereo not given)	55	.	7	8	-0.06	-0.15	.
Cc1cccc(C2=NN(c3ccc(Br)cc3)[C@@H](C(=O)N3CCOC3=O)[C@@H]2c2ccc(F)cc2)c1	38	0.17	8	36	-0.71	0.36	.
CC(CCc1ccccc1)NC(=O)CSc1ccccn1 (stereo not given)	6	0.85	-9	.	-1.1	-0.34	.
CCOc1ccc(OCC)c(NC(=O)C2CCCN(S(=O)(=O)c3c(C)noc3C)C2)c1 (stereo not given)	-4	.	-4	-57	-0.06	-0.04	.
COc1ccc(CCNC(=O)c2ccc(=O)[nH]c2)cc1	-7	-0.099	-10	46	0.07	.	.
CCOC(=O)c1c(CSC(=N)N)n(-c2ccccc2)c2cc(Br)c(OC(C)=O)cc12	.	.	.	.	-0.7	-0.0034	0.058*
O=[n+]1c2c(n([O-])c3cc(F)c(N4CCCC4)cc31)CCCC2	6	-6.3*	2	.	0.26	.	0.043*
COc1cc(/C=C2\SC(=S)N(NC(=O)c3cccnc3)C2=O)ccc1O	.	-4.2*	.	.	.	-2.3	0.058*
N#Cc1c(NC(=O)c2cc(C3CC3)on2)sc2c1CCC2	-1	.	-9	.	-1	2.8	.
Cc1ccc(Cn2nnc3c(=O)n(CC(=O)NCc4ccccc4)cnc32)cc1	-19	2.3*	-5	10	-1.2	-4.6	0.089
COC(=O)CSc1nnc(CNC(=O)c2cccs2)n1-c1cccc(C)c1	-14	.	-5	.	-0.14	.	.
COc1ccc(C2C(C#N)=C(N)OC(C(C)(C)C)=C2C#N)cc1OC (stereo not given)	-14	-2.3*	0	.	-0.15	.	0.068*
COc1cc(NC(=O)Nc2ccc(Cl)c(Cl)c2)c(C(=O)O)cc1OC	.	-0.16	.	.	.	-2.8	.
Oc1c(Br)cc(Cl)cc1C=Nc1ccccc1Br	-1	3.5*	12	-21	0.64	0.03	?
C=CCn1c(SCc2ccc(C(=O)Nc3nccs3)cc2)nnc1-c1ccc(C)c(Cl)c1	23	.	13	.	-0.83	0.085	0.073
Cc1ccc(C2(CCNS(=O)(=O)c3ccc(C)cc3)CCOC(C(C)C)C2)cc1 (stereo not given)	53	.	63*	.	-0.53	-1.9	0.061*
CC1=C(C(=O)OC2CCCCC2)C(c2ccco2)C2=C(CC(C)(C)CC2=O)N1 (stereo not given)	-5	.	59*	-16	0.6	-0.038	0.076
CN(C)CCC1c2ccc(Cl)cc2CCc2cccnc21 (stereo not given) (tested in a mixture with another compound)	.	.	.	.	-1.3	0.55	.
CC1C(=NO)C(C)C(c2ccc(N(C)C)cc2)NC1c1ccc(N(C)C)cc1 (stereo not given)	24	-4.4*	15	.	.	0.5	0.067*
O=C(NCc1ccccc1)c1cccc(COc2ccc(Cl)cc2)c1	50	.	12	.	2.6	-0.13	.
